# Assay results reported in PubChem BioAssay AID504332 (National Center for Advancing Translational Sciences (NCATS), 2011).
# Several values for one entry are separate records, joined by “and”; a condition that tells them apart may be missing. Equal values may be shown once. The whole screen tested about 350,000 compounds, of which about 31,000 (8.9%) were called active. Where a call stands in place of a potency, no number is given. Not shown: some 15% with an inconclusive outcome. The call rests on the fitted dose curve; in most records, active means well fitted inhibition curve with a large enough effect; inconclusive means small, poorly fitted or top-dose-only effect; inactive means no such curve, though single readings can be large or run the other way. The sample as a whole holds a higher share of actives than the screen did. More than one record can exist for a structure, and the calls need not agree.
# Target: Histone-lysine N-methyltransferase EHMT2 (Homo sapiens) (UniProt Q96KQ7)
# Sequence (Q96KQ7 913-1193 limits assumed): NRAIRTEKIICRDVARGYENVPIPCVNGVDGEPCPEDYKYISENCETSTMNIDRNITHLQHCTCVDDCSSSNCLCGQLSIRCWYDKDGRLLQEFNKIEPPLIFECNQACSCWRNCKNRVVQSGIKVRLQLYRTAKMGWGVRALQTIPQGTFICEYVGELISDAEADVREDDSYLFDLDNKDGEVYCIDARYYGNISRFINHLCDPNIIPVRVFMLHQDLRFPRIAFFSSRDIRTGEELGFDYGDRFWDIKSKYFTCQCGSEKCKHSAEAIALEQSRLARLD
# Assay: qHTS Assay for Inhibitors of Histone Lysine Methyltransferase G9a; further: nearly all actives have a fitted effect of over 75% in size
# Details: G9a H3K9 monomethylation, AlphaScreen, 2 h; series mostly up to 59 µM
# Procedure, shortened: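 Methyltransferase reactions run at room temperature for 2 h (20 nM enzyme, 500 nM biotin-H3K9 peptide, 20 uM SAM) after a 15 min compound preincubation; product detected by AlphaScreen beads and anti-H3K9me1 antibody.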
# Potency means the concentration at half of the fitted maximal effect.
SMILES,Potency,"activity, negative = inhibition"
CNc1ccc(-c2nc(-c3ccccc3C)no2)cc1[N+](=O)[O-],inactive,
c1coc(-c2nc3nc4ccccc4n3nc2-c2ccco2)c1,10 µM (active),
CCc1nn(CCCC(=O)NCc2ccc(C)cc2)c(=O)c2cc3occc3n12,inactive,
COc1ccc(S(=O)(=O)N2CCSCC2)cc1,inactive,
Cn1ccc2cc(S(=O)(=O)N3CCCC(C(=O)NCc4ccccc4F)C3)ccc21 (centres undefined),inactive,
Cc1ccc(S(=O)(=O)N2CCC(C(=O)NCC3CCCO3)CC2)cc1 (centres undefined),inactive,
COc1ccc(NC(=O)CCCc2nnc3n(CCC(C)C)c(=O)c4sccc4n23)c(OC)c1,inactive,
COc1cc(OC)c2c(c1)OC(=O)CC2c1cc(OC)c(OC)c(OC)c1 (centres undefined),inactive,
N#C/C=C\Oc1ccc(Cl)cc1N,44.7 µM (active),
Cc1ccc(/C=N/NC(=O)c2sccc2OCc2ccc(F)cc2)cc1,inactive,
O=C(NCc1ccncc1)c1cccc(NS(=O)(=O)c2ccc(F)c(F)c2)c1,inactive,
O=C1Nc2ccc([N+](=O)[O-])cc2C1=Nc1cccc(CO)c1,inactive,
Cc1cccc(NC(=O)c2ccc(COc3ccccc3[N+](=O)[O-])o2)n1,inactive,
COC(=O)c1cnc(N2CCN(c3ccccc3OC)CC2)c2ccccc12,inactive,
COc1cccc(COC(=O)C2CCN(S(=O)(=O)c3ccc(Cl)cc3)CC2)c1OC,inactive,
COc1cc(NS(=O)(=O)c2cccs2)cc(OC)c1,inactive,
CC(C)(C)OC(=O)NCCCCCC(=O)N/N=C/c1coc2ccccc2c1=O,,-6.59% [at 102 µM] (inactive)
CCOc1cc(/C=C2\SC(N3CCCC(C)C3)=NC2=O)ccc1O (centres undefined),inactive,
CCOC(=O)c1c(C)[nH]c(C)c1S(=O)(=O)N(C)CC(=O)N1CCN(c2ccccc2)CC1,inactive,
COC(=O)CN1C(=O)[C@H]2[C@@H](C3CC3)N3C(=O)CN(Cc4ccc(-c5ccccc5)cc4)C(=O)[C@@]3(Cc3ccccc3)[C@H]2C1=O,inactive,
COc1ccc(OCC(=O)NCCc2ccc(S(N)(=O)=O)cc2)cc1,inactive,
Cn1c(=O)n(C)c2cc(S(=O)(=O)Nc3ccc(F)cc3)ccc21,,72.7% [at 102 µM] (inactive)

SMILES,Potency,"activity, negative = inhibition"
O=C(NCCc1c[nH]c2ccccc12)c1cc2ccccc2oc1=O,inactive,
COCCCNC(=O)C1CC(=O)N(CCc2ccc(F)cc2)C1 (centres undefined),,7.57% [at 102 µM] (inactive)
O=C(Nc1nnc(S(=O)(=O)N2CCOCC2)s1)c1cccc(Br)c1,inactive,
O=C(Nc1cc(C(F)(F)F)ccc1Cl)c1ccc2c(c1)CCN2S(=O)(=O)c1ccccc1,inactive,
CC(=O)N(OCc1ccc(OC(C)C)c(Cl)c1)C(C)=O,inactive,
O=C(O)CS/C(=C\c1ccc(F)cc1)c1nc2ccccc2s1,inactive,
Cc1c(CCNC(=O)c2ccc(C(F)(F)F)cc2)sc2nc(-c3ccc(F)cc3)nn12,inactive,
COc1ccc(C2CC(=O)Oc3ccc(C(C)(C)C)cc32)cc1 (centres undefined),inactive and 44.7 µM (active),
CC(Cc1ccccc1)C(=O)N(C)Cc1ccccc1 (centres undefined),inactive,
CCS(=O)(=O)N1Cc2ccccc2CC1C(=O)Nc1ccc(OC)cc1OC (centres undefined),inactive,
CCOc1ncccc1C(=O)NNC(=O)c1cccc(S(=O)(=O)Nc2ccccc2OC)c1,inactive,
O=C(O)C1C2C=CC(C2)C1C(=O)NCc1ccccc1 (centres undefined),,1.59% [at 2.33 µM] (inactive)
Cc1c(Cl)cccc1NC(=O)C(=O)NCCc1csc2nc(-c3ccccc3F)nn12,inactive,
COc1cc(C2/C(=C(\O)c3ccc4c(c3)CC(C)O4)C(=O)C(=O)N2c2nnc(C)s2)cc(OC)c1OC (centres undefined),44.7 µM (active),
CCN1C(=O)c2cccc3c(N)ccc1c23,39.8 µM (active),
Oc1cc(O)c2c(c1)OC(c1ccc(O)c(O)c1)C(O)C2 (centres undefined),2.51 µM (active),
Cc1onc(-c2ccccc2)c1C(=O)Nc1ccccc1C#N,inactive,
O=C(c1cncc(Br)c1)N1CCN(c2ccc([N+](=O)[O-])cc2)CC1,inactive,
O=C(Nc1cccnc1Cl)c1cc(-c2ccccc2O)on1,inactive,
CCOC(=O)c1ccccc1CN1C(=O)c2ccccc2S1(=O)=O,inactive,
CNC(=O)C1CC(=O)N(c2ccc(OCC(=O)Nc3ccccc3C)cc2)C1 (centres undefined),inactive,
CCN(CC)c1ccc(NC(=O)CN2CCN(CC(=O)Nc3ccc(Cl)cc3)CC2)cc1,7.08 µM (active),

SMILES,Potency,"activity, negative = inhibition"
CCC1CCCCN1Cc1c(O)ccc2c(=O)c(Oc3ccccc3Cl)c(C(F)(F)F)oc12 (centres undefined),inactive,
COc1cccc(OC)c1C(=O)NC(=S)NCc1ccco1,inactive,
COc1ccc([N+](=O)[O-])cc1C1NN=C(c2cccc3ccccc23)S1 (centres undefined),28.2 µM (active),
Cc1cc(C)c2[nH]c(=O)c(CN(Cc3ccccc3)C(=S)NCCCN(C)C)cc2c1,inactive,
O=C(CN1CCCCC1)NC(=O)Nc1ccccc1F,inactive,
CN(CCNC(=O)c1cc2c(-c3ccccc3F)nn(C)c2s1)C1CCCCC1,,-14.4% [at 102 µM] (inactive)
Nc1nc(SCc2cccc(Br)c2)n[nH]1,31.6 µM (active),
COc1cc(C(=O)Nn2c(O)c(C3=c4ccccc4=NC3=O)sc2=S)ccc1O,44.7 µM (active),
N#CCSc1nn(-c2ccc(F)cc2)c(=S)s1,,-42.3% [at 102 µM] (inactive)
CCCC(=O)Nc1ncnc2c1ncn2[C@@H]1O[C@@H]2OP(=O)(O)OC[C@H]2[C@H]1OC(=O)CCC,inactive,
Cc1sc(NC(=O)c2ccc3ncsc3c2)c(C(N)=O)c1C,,-49.7% [at 102 µM] (inactive)
COc1ccccc1-c1cc2nc(C)c(CCC(=O)O)c(C)n2n1,inactive,
CC(=O)N1CCN(C(=O)c2cc(-c3ccc(Cl)s3)nc3ccccc23)CC1,inactive,
Cc1ccc(Cn2c(CNC(=O)Cc3cccc(C)c3)nc3cccnc32)cc1,inactive,
CCCCn1c(N)c(N(CCOC)C(=O)c2cccc(S(=O)(=O)N3CCCCC3)c2)c(=O)[nH]c1=O,50.1 µM (active),
COc1ccc(S(=O)(=O)NCc2ccc(C(=O)N(C)Cc3ccco3)cc2)cc1,inactive,
c1ccc(-n2ncc(-c3nn[nH]n3)n2)cc1,50.1 µM (active),
Nc1ccc(S(=O)(=O)NC(=O)c2ccccc2)cc1,inactive,
CCc1c(C)sc(NC(=O)c2ccc(Br)o2)c1C(=O)OC,inactive,
O=C(CCc1nnc2ccc(NCc3ccco3)nn12)Nc1cc(F)ccc1F,,-3.92% [at 102 µM] (inactive)
